Experimental data taken from PubChem BioAssay AID777 (Sanford-Burnham Center for Chemical Genomics, 2007).
The campaign covered roughly 96,000 compounds. About 19,000 (20%) were called active. These entries were drawn from the full list. Values without a mark were called inactive.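 How the source made its calls: active means blocking of liver enzyme CYP2C9 beyond about 50% at 5 µM (limit read from the data); inactive means the rest.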

molecular target: Cytochrome P450 2C9 (Homo sapiens) (UniProt P11712); experiment: blockers of cytochrome P450 2C9 activity – biochemical, luminescence, ADME assay, primary screen (AID 777); conditions: CYP2C9 Supersomes, luciferin-H conversion, at 5 µM, stronger effect = higher value
Sequence (P11712 whole entry, looked up): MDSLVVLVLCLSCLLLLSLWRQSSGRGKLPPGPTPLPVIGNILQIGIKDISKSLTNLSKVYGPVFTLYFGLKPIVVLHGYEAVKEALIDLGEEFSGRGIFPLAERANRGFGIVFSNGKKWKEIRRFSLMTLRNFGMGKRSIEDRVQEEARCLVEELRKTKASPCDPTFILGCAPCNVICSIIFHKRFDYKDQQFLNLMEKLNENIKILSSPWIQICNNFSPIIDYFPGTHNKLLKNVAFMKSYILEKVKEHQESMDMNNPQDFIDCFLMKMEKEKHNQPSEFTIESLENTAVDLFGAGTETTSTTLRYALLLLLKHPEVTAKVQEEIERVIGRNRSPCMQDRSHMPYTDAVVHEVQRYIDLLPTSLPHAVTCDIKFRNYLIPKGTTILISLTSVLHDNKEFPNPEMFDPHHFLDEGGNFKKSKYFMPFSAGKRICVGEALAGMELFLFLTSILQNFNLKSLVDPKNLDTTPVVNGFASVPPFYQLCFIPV

SMILES	inhibition
CCCC(=O)Nc1ccc(C(=O)NCCCn2ccnc2)cc1	42.1%
O=C(CCCCn1c(=O)[nH]c2ccccc2c1=O)NCc1ccc2c(c1)OCO2	69% (active)
COCC(C)n1c(SCc2ccc(C(=O)OC)o2)nc2ccccc2c1=O (stereo not drawn)	52.9% (active)
CC(=O)c1cccc(NC(=O)Nc2ccc(C)cc2)c1	17.7%
CCOC(=O)C1=C(CN2CCc3ccccc32)NC(=O)NC1c1cccc([N+](=O)[O-])c1 (stereo not drawn)	25.1%
Cc1ccc(NC2(C#N)C(=O)Nc3ccccc32)cc1 (stereo not drawn)	-24.6%
O=c1[nH]c2c(c(=O)n1Cc1ccccc1)CCC2	-27.1%
Cc1ccccc1OCC(=O)Nc1ccc(N2CCN(C(=O)C(C)C)CC2)c(Cl)c1	68.8% (active)
O=C(CN1CCN(C2CCCCC2)CC1)Nc1ccccc1N1CCCCC1	-1.6%
C=CCn1c2ccccc2c2nnc(SC(CC)C(=O)Nc3nc(C)c(C(=O)OCC)s3)nc21 (stereo not drawn)	75% (active)
Cc1ccc(SCC2=NNC(=O)C2)cc1	-7.3%
CC(C)CCNC(=O)Cn1c(=O)oc2cc(S(=O)(=O)N3CC(C)CC(C)C3)ccc21 (stereo not drawn)	51.3% (active)
CCOC(=O)c1sc(NC(=O)CSc2nc(C)cc(C(F)(F)F)n2)c(C#N)c1C	24.8%
CCC1(CC)NC(=O)N(CC(=O)OCC(=O)Nc2ccc(C(F)(F)F)cc2)C1=O	-10.3%
COC(=O)[C@H](CCSC)NC(=O)Nc1ccc(OC)cc1	7.5%
COc1ccc2oc(=O)c(C(=O)O)cc2c1	-6.4%
Cc1nnc(SCC(=O)N(C(C)C)C(C)C)nc1C	-18.5%
CCCCN=C1N/C(=C\c2ccco2)C(=O)N1c1ccccc1	2.2%
COc1ccc(S(=O)(=O)Nc2c(C)n(C)n(-c3ccccc3)c2=O)cc1	-4.2%
CC(C)OC(=O)c1sc2nc3c(cc2c1N)C(=O)CCC3	19.5%
CN(C)c1ccnc(Oc2ccc(F)cc2)c1C#N	40.8%
COc1ccccc1CSc1nc2ccccc2[nH]1	43.6%
COC(=O)CSc1nnc(-c2cccnc2)o1	-12.9%
CCS(=O)(=O)n1nc(-c2ccc(OC)cc2)nc1SC	42.2%
Cc1c2cn[nH]c(=O)c2c(C)n1Cc1ccc(F)cc1	6.2%

SMILES	inhibition
O=C(CSc1c2c(nc3ccc(Cl)cc13)CCCC2)NCc1ccco1	48.3%
COc1cc(/C=C2\SC(=S)N(Nc3ncc(C(F)(F)F)cc3Cl)C2=O)cc(OC)c1OC	4.4%
O=C(Cc1c(O)c2ccccc2[nH]c1=O)NCc1ccccc1	9.8%
Cc1cccn2c(=O)c3cc(C#N)c(=O)n(CCCN4CCOCC4)c3nc12	47%
CCCS(=O)(=O)N1CCC(C(=O)NCCCN(C)Cc2ccccc2)CC1	20.7%
CC(C)(O)C#Cc1ccc(C(=O)N2CCC(C(N)=O)(N3CCCCC3)CC2)cc1	27.6%
O=C(CSc1nc2ncccc2[nH]1)Nc1ccc2c(c1)OCCO2	95.5% (active)
COCc1cc(C)nc2sc3c(=O)n(-c4cccc5ccccc45)nnc3c12	26.8%
Cc1ccc(SCCN2C(=O)NC(C)(C)C2=O)cc1	68.6% (active)
O=C1N=C(N2CCOCC2)S/C1=C\C=C/c1ccccc1	-28.7%
O=C(c1cc(-c2ccccc2O)on1)N1CCCC1	-51.3%
C=CC[n+]1c(-c2ccc(C)cc2)csc1NNC(=O)Nc1ccccc1	8.5%
Cn1c(=O)c2c(nc(OCc3cccnc3)n2Cc2ccccc2)n(C)c1=O	52.4% (active)
COCCn1c(=S)[nH]c2cc(C(=O)NCCc3ccc(OC)c(OC)c3)ccc2c1=O	55.7% (active)
CCN(c1ccccc1)S(=O)(=O)c1cccc(C(=O)O)c1	33.3%
CCOC(=O)Cc1csc(NC(=O)CSc2nc(C)cc(=O)[nH]2)n1	23.2%
CCOCCCNS(=O)(=O)Cc1ccccc1	-1.6%
Cc1csc(NC(=O)NC2(C(F)(F)F)Oc3ccccc3O2)n1	-6.5%
Cc1ccc(OC(=O)c2cc3ccccc3o2)cc1	-2.9%
CC(NC(=O)Nc1ccccc1)c1ccccc1 (stereo not drawn)	7%
NC(=O)CCCC1=NS(=O)(=O)c2ccccc2N1	4.2%
Cc1ccc(S(=O)(=O)C(C#N)c2nc3ccccc3nc2N2CCCC2)cc1C (stereo not drawn)	93.4% (active)
Cc1cccc(-c2noc(-c3ccc(F)cc3)n2)c1	8.5%
Cc1cc(C)n2nc(C(=O)NC(C)(C)C)nc2n1	-10.2%
CCn1c(SCC(=O)c2ccc(Cl)s2)nnc1-c1cccs1	69.2% (active)

SMILES	inhibition
CN(C)/C=C1/Nc2ccccc2C1=O	-8.2%
CCOc1ccc(C(=O)NC(C(=O)NCc2ccccn2)C(C)C)cc1 (stereo not drawn)	6.7%
COc1cc(Cl)c(C)cc1NC(=O)CSc1nnc(-c2ccco2)n1CC(C)C	82.6% (active)
COc1cccc(N=c2oc3c(C)ncc(CO)c3cc2C(N)=O)c1	11.4%
Cc1cc2ccccc2n2c(SCC(=O)N3CCN(C(=O)c4ccco4)CC3)nnc12	-4.3%
Cc1cc(C(=O)OCC(=O)c2c(N)n(C)c(=O)n(C)c2=O)c(C)o1	15.9%
CN(C)/C=C1\C=C(c2ccccc2)OC1=O	-1.5%
CCOC(=O)N1CCN(C(=O)CNC(=O)Cc2ccc(Cl)cc2)CC1	10.1%
CCN(CC)C(=O)CSC1c2ccccc2C(=O)N1c1ccccc1 (stereo not drawn)	-6.2%
Cc1nc(NCc2ccccc2)c(C(N)=O)c2c1COC(C)(C)C2	2.7%
CCOC(=O)c1cc2ccccc2nc1C	-27.3%
COC(CCN(C)C)(c1ccccc1)c1ccccc1	-2.1%
CCOc1cc2[nH]c(=O)n(CCC(=O)NCc3ccc(OC)cc3)c(=O)c2cc1OCC	-2.1%
CC1CC(C)CN(C/C=C/c2ccccc2[N+](=O)[O-])C1 (stereo not drawn)	9.8%
O=C(CNC(=O)Cc1ccccc1)NCC(=O)OCC(=O)c1ccccc1Cl	-33.1%
CCOP1(=O)C=C(C(C)(C)C)OC1c1ccc(F)cc1 (stereo not drawn)	-21.5%
O=C(CNC(=O)c1ccc(Cl)cc1Cl)NCC(=O)Nc1ccccc1N1CCOCC1	57.6% (active)
S=c1[nH]nc(-c2ccc(Cl)cc2)n1CC1CCCO1 (stereo not drawn)	15.7%
O=C(NCCc1ccccc1)c1ccc(OCCOc2ccccc2)cc1	-10.5%
O=C(O)CCCCc1nc2ccccc2s1	2.4%
C=CCOC(=O)C1=C(C)OC(N)=C(C#N)C1c1ccc(F)cc1 (stereo not drawn)	44.5%
COc1cc(SC)ccc1C(=O)NCCOc1ccccc1Cl	28.9%
CCOC(=O)CSc1nnc(CNc2ccc(F)cc2)o1	14.8%
O=C(CSc1nnc(-c2cnccn2)n1Cc1ccco1)c1ccc(Cl)c(Cl)c1	28.8%
COc1ccc(C(=O)N2CCc3cc(OC)c(OC)cc3C2c2cccc([N+](=O)[O-])c2)cc1 (stereo not drawn)	64.4% (active)

SMILES	inhibition
Cn1c(=O)c2c(ncn2CC(=O)N2CCN(c3ccccc3)CC2)n(C)c1=O	6.8%
CCOC1CCCCC1NS(=O)(=O)c1ccc(Cl)cc1 (stereo not drawn)	5.6%
Cc1ccc(C)n1C(Cc1ccccc1)C(=O)O (stereo not drawn)	28.3%
COc1ccc(C(=O)Nc2cc(C)ccc2NC(=O)COc2ccccc2)cc1	6.9%
O=C(NCCOc1ccccc1)c1ccccc1	-2.4%
CCOC(=O)c1sc(C)c2c1NC(C)(c1cccc3ccccc13)NC2=O (stereo not drawn)	100% (active)
CCOc1c2ccc(C(=O)NCc3ccc4c(c3)OCO4)cc2nn1C	41.4%
Cc1cc(C)n2nc(C(=O)Oc3ccc4c(c3)OCO4)nc2n1	-31.5%
O=C(NCc1ccco1)C1(c2ccc(Cl)cc2)CCCC1	58.8% (active)
Cc1ccc(-c2csc(NC(=O)c3cccs3)n2)cc1	3.3%
Cc1cccc(NC(=O)c2ccccc2NC(=O)C(C)(C)C)n1	11.7%
Cc1ccc(OCC(=O)N/N=C/c2ccncc2)cc1	86.7% (active)
O=C(CSc1nc2ccccc2o1)N1c2ccccc2Sc2ccc(Cl)cc21	60.9% (active)
O=C(NCCc1ccccn1)c1cc(C(=O)C2CCCCC2)c[nH]1	10.3%
CC(C)CNC(=S)NNC(=O)c1ccccc1OC(F)F	3.6%
CC1CCC2(CC1)NC(=O)N(CC(=O)c1cccn1C)C2=O (stereo not drawn)	-21.9%
Cc1cc(C)c2cc(CN(Cc3nnnn3Cc3ccc(F)cc3)C3CCCC3)c(=O)[nH]c2c1	-7.2%
O=C(c1cn(-c2ccccc2)nc1-c1cccnc1)N1CCCCC1	52.5% (active)
COc1ccc(CCNS(=O)(=O)c2ccc(Cl)s2)cc1OC	87.3% (active)
Cc1cc(Oc2ccccc2)nc(N2CCOCC2)n1	26.5%
Cc1ccc2oc(=O)c3cnn(CC(=O)N4CCN(c5ccccn5)CC4)c3c2c1	20.1%
CCn1c2c(c3ccc(OC)cc31)CCCC2=O	41.1%
CCc1cccc2c(C=C(C#N)C#N)cn(CC(=O)N3CCCCC3)c12	0%
